Our source for the growth values is PubChem BioAssay (NCI).

Molecules are shown by their SMILES. About 83,000 compounds went through this panel and 20% of them were active in at least one assay; those are over-represented in the sample as a whole.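 Single-concentration screen, 48 h exposure, 96-well plates. Endpoint: percent growth. Below 10 = active.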 Unmarked numbers belong to inactive results. Active and inactive are the calls of the source.

One experiment has as its system BT-549 breast. As to the kind of experiment: NCI-60 one-dose screen, 48 h (100 = growth as untreated, 0 = no growth, -100 = all killed). As to conditions: 10 µM unless noted.
On to `CC1(C)CC(=O)C2=C(C1)C(c1ccc(Cl)cc1)n1ncc(C#N)c1N2` (centres undefined), for which the growth is 103%. `CCOC(=O)C1=C(CCl)N(C)C(=O)NC1c1ccc2c(c1)OCO2` (centres undefined): the growth is 37.8%.

On to `COc1ccc(-c2cc(C(=O)N3N=C(c4ccc(N)cc4)CC3c3ccc(Cl)cc3)c3ccccc3n2)cc1` (centres undefined), for which the growth was 8.43% (active).

Turning to `Cn1cc(-c2csc(-c3cn(C)c4ccccc34)n2)c2cnccc21`, the growth is 87.8%.

On to `CC(C)c1ccc2c(c1)CC[C@H]1[C@](C)(C(=O)OCC#CCN3CCCC3)CCC[C@]21C`, for which the growth was 93.4%. On the same count and under the same terms, for `Cc1cc(=O)n(C(=S)Nc2ccc(Cl)cc2)c2cc(O)ccc12` the value was 119%. The same measure, in the same setting: for `O=C1Nc2ccc(Cl)cc2/C1=C/c1ccc[nH]1` the value was 48.7%. Take `COc1nc(/C=C\Nc2ccc3c(c2)OCCOCCOCCOCCO3)nc(OC)n1`: the growth was 92.9%.

In the case of `CC1=C2CC/C(C)=C/CC[C@]3(C)O[C@H]3CC/C(C)=C/[C@H]2OC1`, the growth is 106%. In the case of `CCN1C(=O)N(CC)C2C1NN=c1s/c(=C\c3ccc(OC)cc3)c(=O)n12` (centres undefined), the growth was 9.76% (active). Still for that read-out and setting: with `Cc1nn(C)c2ncnc(N/N=C/c3cccc(O)c3O)c12` the figure was 30.8%. Still for that read-out and setting: with `CC(C)C1C2=C(NCCN1C(=O)c1ccncc1)C(C)(C)N(Cc1ccccc1)C2=O` (centres undefined) the figure was 104%.

On to `CN(C)c1ccc(C(=S)c2ccc(N(C)C)cc2)cc1`, for which the growth was 83.5%. Same read-out and setting: with `CSc1ccc(N2C(=N)C(=S)N(c3ccc(C)cc3)C2=O)cc1` the figure was 72.2%. Same read-out and setting: for `CCOC(=O)C/C(=N\Nc1cc(=O)[nH]c2ccc(C)cc12)C(=O)OCC` the value was 108%. Same read-out and setting: for `Clc1ccc(Nc2ncc(Cc3cccc(Cl)c3Cl)s2)cc1` the value was 129%; for `CCOC(=O)c1nnn(-c2no[n+]([O-])c2-c2ccc(OC)cc2)c1COc1cccc2cccnc12`, -14.7% (active); for `NC(=O)c1ccccc1OCC(=O)Nc1ccc(Cl)c(Cl)c1`, 93.2%. Regarding `C=C1CC[C@@H]2C(C)(C)[C@H](O)CC[C@@]2(C)[C@@H]1COc1ccc2ccc(=O)oc2c1`, the growth is 5.68% (active). Same read-out and setting: for `O=S(Nc1ccccc1)c1ccc(Cl)cc1` (centres undefined) the value was 110%; for `COc1cccc(-c2cn3nc(-c4cn(C)c5ccccc45)sc3n2)c1`, 102%; for `COc1cc2c(cc1-c1c(C)noc1C)ncc1nc(CN3CCOCC3)n([C@H](C)COC(F)F)c12`, 55.5%. On to `CN1c2ccccc2S(=O)(=O)n2c(SCC(=O)Nc3nc4ccc(F)cc4s3)nnc21`, for which the growth is 122%. Same read-out and setting: with `O=S(=O)(Nc1cc(Sc2nc3ccccc3s2)c(O)c2ccccc12)c1ccc2ccccc2c1` the figure was 105%; with `Cn1c(C#N)ccc1-c1ccc(F)c(NC(=O)c2ccc(F)cc2)c1`, 80%.

For another experiment, the system named is MDA-MB-435 melanoma. Described as above. As to conditions: 10 µM unless noted.
On to `CN(C)CCCNC(=O)c1cncnc1Nc1ccc2c(ccn2Cc2cccc(F)c2)c1`, for which the growth was 79.6%. Same read-out and setting: for `CCOC(=O)/C(=C(/C)NCC(C)C)c1cc(O)c(O)c2c(C)cc(=O)[nH]c12` the value was 60.9%; for `COc1ccc(Nc2ncc(C#N)c(NCCCNC(=O)C3CCC3)n2)cc1`, 68.5%. Still for that read-out and setting: for `C=C1SC(=Nc2ccccc2Cl)N(C(=O)c2sc3ccccc3c2Cl)C1(C)C` the value was 99.1%. On the same count and under the same terms, for `CN1CC(c2ccc(Br)cc2)C(C(=O)c2ccc(Br)cc2)C12C(=O)Nc1ccccc12` (centres undefined) the value was 78.9%. Turning to `CC(C)Cc1nc(Nc2ccccc2)[nH]c(=O)c1C#N`, the growth was 70.6%. Still for that read-out and setting: for `CC(C)(C)c1ccc(S(=O)(=O)Oc2ccc(-c3sc4cc(OS(=O)(=O)c5ccc(C(C)(C)C)cc5)ccc4c3C(=O)c3ccc(OCCN4CCCCC4)cc3)cc2)cc1` the value was 100%. Same read-out and setting: for `Nc1ncccc1O` the value was 109%; for `COc1cc(C[C@H]2COc3cc(O)cc(O)c3C2=O)ccc1O`, -22.5% (active). Same read-out and setting: with `CCN(CC)C(=O)CC1=C(C)/C(=C/c2[nH]c(-c3ccc[nH]3)cc2OC)N=C1C` the figure was 17.2%; with `COc1ccc(C2CC(c3ccccc3)=NN2C(=O)c2cc(OC)c(OC)c(OC)c2)cc1O` (centres undefined), -7.61% (active).

For `C[C@@H]1CN(c2cnc(C(=O)Nc3cc(F)cc4cccnc34)cn2)C[C@H](C)N1`, the growth was 97%. Still for that read-out and setting: with `O=C(Nc1cc(Cl)ccc1O)c1ccccc1Nc1ccnc(C(F)(F)F)c1` the figure was 29.1%; with `O=c1ccc2ccc(OCCN3CCCCC3)cc2o1`, 101%. The same measure, in the same setting: with `CC1(C)CC(=O)C2=C(C1)C(c1ccc(Cl)cc1)n1ncc(C#N)c1N2` (centres undefined) the figure was 103%; with `CCOC(=O)C1=C(CCl)N(C)C(=O)NC1c1ccc2c(c1)OCO2` (centres undefined), 26.6%.

Regarding `COc1ccc(-c2cc(C(=O)N3N=C(c4ccc(N)cc4)CC3c3ccc(Cl)cc3)c3ccccc3n2)cc1` (centres undefined), the growth was -12.9% (active). Same read-out and setting: for `Cn1cc(-c2csc(-c3cn(C)c4ccccc34)n2)c2cnccc21` the value was -79.4% (active). The same measure, in the same setting: with `CC(C)c1ccc2c(c1)CC[C@H]1[C@](C)(C(=O)OCC#CCN3CCCC3)CCC[C@]21C` the figure was 82.9%; with `Cc1cc(=O)n(C(=S)Nc2ccc(Cl)cc2)c2cc(O)ccc12`, 105%. As to `O=C1Nc2ccc(Cl)cc2/C1=C/c1ccc[nH]1`, the growth was 96.5%.

`COc1nc(/C=C\Nc2ccc3c(c2)OCCOCCOCCOCCO3)nc(OC)n1`: the growth was 94.8%. Still for that read-out and setting: with `CC1=C2CC/C(C)=C/CC[C@]3(C)O[C@H]3CC/C(C)=C/[C@H]2OC1` the figure was 98.7%; with `CCN1C(=O)N(CC)C2C1NN=c1s/c(=C\c3ccc(OC)cc3)c(=O)n12` (centres undefined), -23.7% (active); with `Cc1nn(C)c2ncnc(N/N=C/c3cccc(O)c3O)c12`, 24.4%.

Consider `CC(C)C1C2=C(NCCN1C(=O)c1ccncc1)C(C)(C)N(Cc1ccccc1)C2=O` (centres undefined), for which the growth was 104%. The same measure, in the same setting: for `CN(C)c1ccc(C(=S)c2ccc(N(C)C)cc2)cc1` the value was -13.2% (active); for `CSc1ccc(N2C(=N)C(=S)N(c3ccc(C)cc3)C2=O)cc1`, 102%. Same read-out and setting: with `CCOC(=O)C/C(=N\Nc1cc(=O)[nH]c2ccc(C)cc12)C(=O)OCC` the figure was 98.6%. Still for that read-out and setting: with `Clc1ccc(Nc2ncc(Cc3cccc(Cl)c3Cl)s2)cc1` the figure was 105%. As to `CCOC(=O)c1nnn(-c2no[n+]([O-])c2-c2ccc(OC)cc2)c1COc1cccc2cccnc12`, the growth is 9.72% (active). Same read-out and setting: for `NC(=O)c1ccccc1OCC(=O)Nc1ccc(Cl)c(Cl)c1` the value was 103%. Still for that read-out and setting: for `C=C1CC[C@@H]2C(C)(C)[C@H](O)CC[C@@]2(C)[C@@H]1COc1ccc2ccc(=O)oc2c1` the value was 64.4%; for `O=S(Nc1ccccc1)c1ccc(Cl)cc1` (centres undefined), 90.4%; for `COc1cccc(-c2cn3nc(-c4cn(C)c5ccccc45)sc3n2)c1`, 36.5%. The same measure, in the same setting: with `COc1cc2c(cc1-c1c(C)noc1C)ncc1nc(CN3CCOCC3)n([C@H](C)COC(F)F)c12` the figure was 35.8%; with `CN1c2ccccc2S(=O)(=O)n2c(SCC(=O)Nc3nc4ccc(F)cc4s3)nnc21`, 117%.

As for `O=S(=O)(Nc1cc(Sc2nc3ccccc3s2)c(O)c2ccccc12)c1ccc2ccccc2c1`, the growth is 95.4%. `Cn1c(C#N)ccc1-c1ccc(F)c(NC(=O)c2ccc(F)cc2)c1`: the growth was -11.2% (active).
